We go through four molecules from PubChem BioAssay.

Calls of active or inactive are those of the source. Unless noted, the rule behind the calls is not given here.

The subject of experiment [1] is Wnt5a (protein binding on small-molecule microarray). Nature of the experiment: Wnt5a binders on small-molecule microarray, primary screen, biophysical, 635/667 nm fluorescence (AID 1142).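 Note: fluorescence read at 667 nm with signal to noise per printed feature.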 The settings on record: 635 nm fluorescence, higher = more signal.
Experiment [2] is described as follows: cell viability in Huh7 cells, primary screen, cytotoxicity control for HCV replication inhibitor project, CellTiter-Glo luminescence, basal, 48 h (AID 1143).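 Note: Huh7 hepatoma cells carrying a hepatitis C replication reporter with no stimulus; test concentration not given here.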 The settings on record: Huh7 HCV replicon, higher = more signal, called active from +8 up or from −8 down. (In general: ATP-based viability assays read luminescence as a measure of living cells.)
The nature of experiment [3]: P. aeruginosa biofilm formation inhibitors, primary screen, PAO1 strain, BacTiter-Glo luminescence, LB-PBS (AID 1144). The settings on record: 12 h, higher = more signal.
The nature of experiment [4]: CREB reporter modulators without forskolin, primary screen, cell-based, PC12, CRE-LacZ reporter, unstimulated (AID 1145). The settings on record: no forskolin, luminescence, 4.5 h, higher = more signal, called active from +8 up or from −8 down.
The nature of experiment [5]: CREB reporter modulators under forskolin, primary screen, cell-based, PC12, CRE-LacZ reporter, forskolin-stimulated (AID 1146).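 Note: PC12 cells with 6xCRE LacZ reporter stimulated by forskolin 10 µM; beta-galactosidase reporter signal reflecting CREB driven transcription.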 The settings on record: luminescence, 4.5 h, higher = more signal, called active from +8 up or from −8 down.
Experiment [6] has as its target Streptavidin (Streptomyces avidinii) (UniProt P22629). In words: streptavidin binders on small-molecule microarray, primary screen, artefact control for SMM compound annotation, biophysical, 635/667 nm fluorescence (AID 1147).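 Note: signal reflects streptavidin binding to arrayed compounds as a control protein.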 The settings on record: streptavidin binding, higher = more signal.
Experiment [7] in a line: small-molecule binders of probe aInhba, primary screen, biochemical, small-molecule microarray, 635/667 nm fluorescence (AID 1148).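 Note: score merges 667nm spot fluorescence with signal-to-noise for antibody binding to printed compounds.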 The settings on record: higher = more signal.
Experiment [8] addresses Torsin-1A (Homo sapiens) (UniProt O14656). Nature of the experiment: torsin A binders from cell lysate, primary screen, small-molecule microarray, wild-type, 635/667 nm (AID 1149). The settings on record: COS7 hTOR1A-WT lysate, 635 nm fluorescence, higher = more signal.
Experiment [9] shares this target. Nature of the experiment: small-molecule binders of mutant TOR1A in lysate, primary screen, cell lysate, small-molecule microarray, COS7 lysate, 635/667 nm fluorescence (AID 1150).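 Note: score pools 667 nm emission and signal to noise measuring lysate protein binding.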 The settings on record: COS7 hTOR1A mutant lysate, 635 nm fluorescence, higher = more signal.
Experiment [10] concerns Sonic hedgehog protein (Shh). Nature of the experiment: small-molecule binders of Shh protein, primary screen, biochemical, small-molecule microarray, 635/667 nm fluorescence (AID 1151).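 Note: Shh protein binding to compounds spotted on small-molecule microarray slides; score combines spot fluorescence intensity with signal-to-noise across triplicate slides.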 The settings on record: small-molecule microarray binding, 635 nm fluorescence; higher = more signal.
A short description of experiment [11]: E. coli DRC41 culture turbidity changes, primary screen, E. coli filamentation inducer project, strain DRC41, OD650, 48 h (AID 1152).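 Note: E. coli MC1000 strain DRC41 lacking acrAB efflux pump and sulA.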 The settings on record: E. coli DRC41 (acrAB sulA), higher = more signal, called active from +8 up or from −8 down.
Experiment [12] can be described thus: small-molecule binders of probe aLefty1, primary screen, biochemical, small-molecule microarray, 635/667 nm fluorescence (AID 1153).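 Note: score merges spot fluorescence with signal-to-noise ratio from the scanned slide images.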 The settings on record: higher = more signal.
The nature of experiment [13]: PSAC antagonists in infected red cells, primary screen, cell-based, P. falciparum Indochina, OD700, 1 h (AID 1154). The settings on record: P. falciparum Indochina infected RBC osmotic lysis, higher = more signal, called active from +8 up or from −8 down.
Experiment [14] is described as follows: PSAC antagonists in infected red cells, primary screen, cell-based, P. falciparum Indochina, OD700, 2 h (AID 1155).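 Note: lysis reports solute entry through the parasite surface anion channel PSAC; channel blockers reduce lysis of infected cells.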 The settings on record: P. falciparum Indochina infected erythrocytes, osmotic lysis OD700; higher = more signal, called active from +8 up or from −8 down.
Experiment [15] is described as follows: osmotic lysis modulators in infected erythrocytes, primary screen, PSAC antagonist project, cell-based, P. falciparum Indochina, OD700, 3 h (AID 1156). The settings on record: higher = more signal, called active from +8 up or from −8 down.
The nature of experiment [16]: PSAC antagonists in infected red cells, primary screen, cell-based, P. falciparum Indochina, OD700, 18 h (AID 1157). The settings on record: P. falciparum Indochina infected erythrocytes, osmotic lysis OD700, 18 h; higher = more signal, called active from +8 up or from −8 down.
The nature of experiment [17]: modulators of S6 phosphorylation in cells, primary screen, cell-based, A549, cytoblot, luminescence, serum-stimulated (AID 1158).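 Note: serum-stimulated A549 lung adenocarcinoma cells; signal is phosphorylated S6 detected by cytoblot immunostaining with HRP secondary.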 The settings on record: A549 phospho-S6 cytoblot, 5 h, higher = more signal.
In experiment [18] the target is NADPH oxidase 2 (Homo sapiens) (UniProt P04839). In words: NOX2-dependent H2O2 signal modulators, primary screen, NOX inhibitor project, cell-based, HEK293-NOX2, PMA-stimulated, Amplex Red fluorescence (AID 1159). Note: test concentration not given here. The settings on record: 45 min, higher = more signal, called active from +8 up or from −8 down.
Chain of NADPH oxidase 2 (Homo sapiens) (P04839 whole entry, looked up): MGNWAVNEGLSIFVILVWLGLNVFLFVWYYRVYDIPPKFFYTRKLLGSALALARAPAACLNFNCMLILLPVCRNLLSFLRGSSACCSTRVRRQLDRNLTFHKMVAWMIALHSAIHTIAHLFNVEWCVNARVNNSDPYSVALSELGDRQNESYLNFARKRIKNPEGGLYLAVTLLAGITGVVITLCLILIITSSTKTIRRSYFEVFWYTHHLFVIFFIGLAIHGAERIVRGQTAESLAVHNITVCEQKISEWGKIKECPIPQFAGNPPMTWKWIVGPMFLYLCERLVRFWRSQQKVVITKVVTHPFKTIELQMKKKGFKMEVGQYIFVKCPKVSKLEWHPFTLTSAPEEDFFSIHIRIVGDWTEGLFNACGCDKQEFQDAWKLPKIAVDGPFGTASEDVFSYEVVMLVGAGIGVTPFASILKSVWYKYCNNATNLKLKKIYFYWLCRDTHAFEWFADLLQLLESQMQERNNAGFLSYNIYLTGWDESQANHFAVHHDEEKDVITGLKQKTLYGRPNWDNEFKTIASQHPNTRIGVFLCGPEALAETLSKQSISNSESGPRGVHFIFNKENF
Experiment [19] concerns the target NADPH oxidase 4 (Homo sapiens) (UniProt Q9NPH5). Nature of the experiment: NOX4-dependent H2O2 signal modulators, primary screen, NOX inhibitor project, cell-based, HEK293-NOX4, tetracycline-induced, Amplex Red fluorescence (AID 1160). The settings on record: 45 min, higher = more signal, called active from +8 up or from −8 down.
The target of experiment [20] is NADPH oxidase 5 (Homo sapiens) (UniProt Q96PH1). Nature of the experiment: NOX5-dependent H2O2 signal modulators, primary screen, NOX inhibitor project, cell-based, HEK293-NOX5, Amplex Red fluorescence (AID 1161). The settings on record: HEK293-NOX5, ionomycin, 45 min, higher = more signal.
Chain of NADPH oxidase 5 (Homo sapiens) (Q96PH1 whole entry, looked up): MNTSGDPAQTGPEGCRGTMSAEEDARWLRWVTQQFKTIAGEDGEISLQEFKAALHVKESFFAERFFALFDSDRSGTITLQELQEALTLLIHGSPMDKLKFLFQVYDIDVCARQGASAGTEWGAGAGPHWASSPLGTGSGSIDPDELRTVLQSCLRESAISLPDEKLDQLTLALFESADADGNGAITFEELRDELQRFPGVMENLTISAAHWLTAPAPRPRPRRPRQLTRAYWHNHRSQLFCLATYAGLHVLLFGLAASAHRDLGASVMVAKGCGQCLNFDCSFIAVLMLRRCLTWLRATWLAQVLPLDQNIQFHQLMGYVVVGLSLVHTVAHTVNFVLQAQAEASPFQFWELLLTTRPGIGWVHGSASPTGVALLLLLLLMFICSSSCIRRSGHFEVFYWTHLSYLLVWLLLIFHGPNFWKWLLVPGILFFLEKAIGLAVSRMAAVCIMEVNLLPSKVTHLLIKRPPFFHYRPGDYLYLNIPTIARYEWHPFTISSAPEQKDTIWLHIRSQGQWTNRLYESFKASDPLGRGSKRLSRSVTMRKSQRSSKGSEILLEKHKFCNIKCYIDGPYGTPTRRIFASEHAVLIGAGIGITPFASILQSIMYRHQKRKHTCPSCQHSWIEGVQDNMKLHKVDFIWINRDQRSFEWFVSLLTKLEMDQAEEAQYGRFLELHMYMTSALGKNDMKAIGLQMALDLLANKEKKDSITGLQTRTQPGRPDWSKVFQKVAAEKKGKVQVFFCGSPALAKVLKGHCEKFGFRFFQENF

Chain of Torsin-1A (Homo sapiens) (O14656 whole entry, looked up): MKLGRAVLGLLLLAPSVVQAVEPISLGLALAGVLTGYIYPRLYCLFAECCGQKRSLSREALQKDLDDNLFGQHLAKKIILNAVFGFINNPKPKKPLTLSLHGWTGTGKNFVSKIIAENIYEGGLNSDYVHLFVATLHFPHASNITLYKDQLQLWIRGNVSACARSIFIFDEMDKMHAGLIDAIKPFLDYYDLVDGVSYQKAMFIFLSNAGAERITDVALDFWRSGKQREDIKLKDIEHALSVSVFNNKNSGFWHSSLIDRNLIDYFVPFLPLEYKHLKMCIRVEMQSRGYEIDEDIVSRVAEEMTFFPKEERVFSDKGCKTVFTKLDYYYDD
Chain of Streptavidin (Streptomyces avidinii) (P22629 whole entry, looked up): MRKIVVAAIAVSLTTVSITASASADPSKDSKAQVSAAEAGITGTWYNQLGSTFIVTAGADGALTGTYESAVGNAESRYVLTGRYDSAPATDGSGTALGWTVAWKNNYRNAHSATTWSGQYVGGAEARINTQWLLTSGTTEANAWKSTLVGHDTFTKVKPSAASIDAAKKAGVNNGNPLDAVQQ
Chain of NADPH oxidase 4 (Homo sapiens) (Q9NPH5 whole entry, looked up): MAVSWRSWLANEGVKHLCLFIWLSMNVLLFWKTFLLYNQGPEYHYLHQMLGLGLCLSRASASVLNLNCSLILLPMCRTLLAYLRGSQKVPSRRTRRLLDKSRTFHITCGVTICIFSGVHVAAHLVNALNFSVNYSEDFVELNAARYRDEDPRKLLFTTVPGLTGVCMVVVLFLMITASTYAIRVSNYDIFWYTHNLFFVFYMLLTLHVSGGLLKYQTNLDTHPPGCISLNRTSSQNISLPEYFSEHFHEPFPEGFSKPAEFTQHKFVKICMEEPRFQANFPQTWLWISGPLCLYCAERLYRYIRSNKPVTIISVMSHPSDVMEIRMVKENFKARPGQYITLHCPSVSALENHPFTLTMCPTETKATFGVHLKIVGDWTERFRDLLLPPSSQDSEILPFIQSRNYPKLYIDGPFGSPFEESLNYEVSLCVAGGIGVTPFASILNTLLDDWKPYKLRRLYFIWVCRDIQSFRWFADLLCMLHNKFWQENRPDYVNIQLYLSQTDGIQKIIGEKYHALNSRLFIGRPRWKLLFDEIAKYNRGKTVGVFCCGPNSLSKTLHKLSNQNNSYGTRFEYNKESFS

As to `COC(=O)[C@@]1(Cc2ccc(OC)cc2)[C@H]2c3cc(C(=O)N4CCCC4)n(CCc4c[nH]c5ccc(OC)cc45)c3C[C@H]2CN1C(=O)c1ccccc1`, the composite z-score was 0.411 in [1]; 1.5 in experiment [6]; 0.35 in experiment [7]; -0.0701 in [8]; 0.327 in [9]; -0.565 in experiment [10]. Also, in experiment [12], the composite z-score came to 0.894. Moreover, the z-score in experiment [2] was -3.16 (inactive); in [3], 0.717 (inactive); in experiment [4], 0.201 (inactive); in [5], -0.715 (inactive); in experiment [11], -1.61 (inactive); in experiment [13] it was 4.25 (inactive). Besides, the z-score in experiment [14] was 0.71 (inactive); in [15], 1.42 (inactive); in experiment [16] it was 1.57 (inactive); in [17], 0.0592; in experiment [18] it was 0.547 (inactive); in experiment [19] it was 1.14 (inactive). The same molecule registered a z-score in experiment [20] of 1.38.

As for `OCCCC1=CC(c2ccc(CN3CCCC3)cc2)N(Cc2cc3c(cc2Br)OCO3)CC1` (stereo not given), the composite z-score is 0.268 in experiment [1]; 0.0246 in experiment [6]; -0.152 in [7]; 0.763 in experiment [8]; 0.585 in experiment [9]; 1.04 in experiment [10]. The molecule also had a composite z-score in experiment [12] of 0.192. In addition, the z-score is -1.1 (inactive) in experiment [2]; -0.808 (inactive) in experiment [3]; -0.932 (inactive) in [4]; 0.821 (inactive) in experiment [5]; 0.0676 (inactive) in experiment [11]; 3.7 (inactive) in experiment [13]. Also, the z-score in experiment [14] was 0.63 (inactive); in experiment [15], 0.795 (inactive); in experiment [16] it was 0.601 (inactive); in experiment [17], -0.187; in [18], -3.1 (inactive); in experiment [19], -1.21 (inactive). The molecule further registered a z-score in experiment [20] of -1.2.

Turning to `COC(=O)[C@@]1(Cc2ccc(F)cc2)[C@H]2c3cc(C(=O)N4CCCC4)n(Cc4ccc(C)c(F)c4F)c3C[C@H]2CN1C(=O)c1ccccc1`, the composite z-score was -0.175 in experiment [1]; -0.286 in [6]; 0.12 in experiment [7]; -0.259 in experiment [8]; -0.407 in [9]; -0.472 in [10]. Also, the composite z-score in experiment [12] was found to be 0.746. The z-score in [2] was -0.944 (inactive); in experiment [3], -0.298 (inactive); in experiment [4], 1.15 (inactive); in experiment [5], -0.177 (inactive); in experiment [11], -1.31 (inactive); in [13] it was 5.03 (inactive). Further, the z-score is 0.806 (inactive) in experiment [14]; 0.598 (inactive) in [15]; 1.06 (inactive) in experiment [16]; -0.389 in [17]; -4.01 (inactive) in experiment [18]; -7.95 (inactive) in [19]. Also, in experiment [20], the z-score is -7.01.

In the case of `CCOC(=O)C[C@H]1[C@H](OC(=O)Cc2ccc3c(c2)OCO3)[C@@H](NC(=O)c2ccc3ccccc3n2)c2cc(OCCCO)ccc2N1C(=O)c1ccccc1`, the composite z-score in [1] turned out to be 0.151; in experiment [6] it was 0.386; in [7], 0.0074; in experiment [8], 0.526; in experiment [9] it was 0.302; in experiment [10] it was 0.826. For the same molecule, the composite z-score in [12] turned out to be 0.101. Moreover, the z-score was -0.301 (inactive) in experiment [2]; -0.283 (inactive) in experiment [3]; 7.23 (inactive) in [4]; 0.613 (inactive) in experiment [5]; 1.43 (inactive) in experiment [11]; 8.88 (active) in experiment [13]. In addition, the z-score in [14] is 1.32 (inactive); in [15], -0.576 (inactive); in experiment [16], 0.308 (inactive); in [17] it was -0.246; in [18] it was -1.88 (inactive); in experiment [19], 0.521 (inactive). The z-score in experiment [20] was -2.
